SMILES strings stand for the structures. Results filed as inconclusive are left out. The source made the active and inactive calls. Calls follow the shape of the dose curve; as a rule, active = well fitted curve in the direction sought with a large enough effect; inconclusive = small, poorly fitted or top-dose-only effect, or another doubt; inactive = no such curve, though single readings can be large; an effect the other way counts as inactive or inconclusive.

A short description of test [1]: OV-KATE Cancer Cell Toxicity qHTS against the NCATS CANVASS Library (AID 1347345). The method in brief:
(§1)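 Following a 4 h pre-incubation of 1000 seeded cells, compounds were pinned in an 11-pnt dilution series and left for 72 h; viability then came from CellTiter-Glo.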
In general terms: Quantitative high-throughput screening tests each substance at several concentrations.

The nature of test [2]: COV-362 Cancer Cell Toxicity qHTS against the NCATS CANVASS Library (AID 1347352). Also: potency is read from the fitted curve at half-maximal effect. The essentials:
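Cells were seeded at 1000 per well and allowed to settle 4 hours at 37 degrees C before pin transfer of compounds as an 11-point series. Viability was read by CellTiter-Glo luminescence after 72 hours' exposure.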

Test [3] can be described thus: A2780 Cisplatin Sensitive Ovarian Cancer Cell Toxicity qHTS against the NCATS CANVASS Library (AID 1347353). Also: nearly all actives have a fitted effect of over 60% in size. Also: potency is read from the fitted curve at half-maximal effect. The essentials: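 A2780 cisplatin-sensitive cells (750 per well) were seeded, left 4 h at 37 °C, then pin-dosed in an 11-point series. After 72 h at 37 °C/5% CO2, viability was measured as ATPLite luminescence.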
Test [4] can be described thus: MCF7 Cancer Cell Toxicity qHTS against the NCATS CANVASS Library (AID 1347369). Also: potency is read from the fitted curve at half-maximal effect. The essentials: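 Cytotoxicity was measured as CellTiterGlo luminescence (ATP) after 72 h at 37 °C. The cells were MCF7 at 500 per well, with an 11-point compound concentration series.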
Test [5] is described as follows: qHTS for ATAD5 Antagonist screened against the NCATS CANVASS Library (AID 1347370). Also: nearly all actives have a fitted effect of over 65% in size. Also: potency is read from the fitted curve at half-maximal effect. The essentials:
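HEK293T cells with a stably integrated ATAD5-controlled luciferase reporter were exposed to compounds (11-pt) alongside 10 uM 5-fluorouridine as ATAD5 stabilizer for 16hr at 37C. Viability was read by CellTiter-Fluor fluorescence, then ATAD5 by luminescence.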

Test [6] can be described thus: qHTS for Hypoxia signaling pathway (HIF-1) antagonists against the NCATS CANVASS Library (AID 1347374). Also: nearly all actives have a fitted effect of over 60% in size. Also: potency is read from the fitted curve at half-maximal effect. The essentials: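 HRE-bla ME-180 cells (2,000/well, 0.5% dialyzed FBS) were pre-incubated 5 h, then given an 11-point compound series plus CoCl2 (60 uM solution as added) for 17 h at 37C. CCF4 β-lactamase read (ex 405, em 460/530 nm) after 2 h at RT.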
Test [7] can be described thus: qHTS for Inflammasome Signaling Inhibitors: IL-1-beta AlphaLISA screen against the NCATS CANVASS Library (AID 1347379).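 Also: human THP-1 cells primed with LPS then triggered with ATP.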 The essentials: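 Human THP-1 cells were pretreated 1 hr at 37 °C with compounds (up to 57.5 uM final), then stimulated with LPS (250 ng/mL final) and ATP (1.25 mM final). Secreted IL-1B was read by AlphaLISA after 16 hr.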
A short description of test [8]: Secretion counterscreen for inhibitors of the SERCaMP assay screened against the NCATS CANVASS Library (AID 1347390).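 Also: light from luciferase secreted into medium read as a measure of general secretion; series mostly up to about 77 µM.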 The method in brief: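 Counterscreen for secretory-pathway interference: after 4 h attachment, SH-SY5Y-GLuc cells were exposed 20 hours to compounds (final 0.001 - 77 uM), then coelenterazine added and GLuc luminescence recorded; Brefeldin A served as control.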

Test [9] can be described thus: qHTS for activators of Nrf2/ARE signaling pathway screened against the NCATS CANVASS Library (AID 1347391). Also: nearly all actives have a fitted effect of over 60% in size. Also: potency is read from the fitted curve at half-maximal effect. The method in brief:
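ARE-bla HepG2 beta-lactamase reporter cells, 2000 cells/well, were preincubated 5 h, then exposed to compounds (11-point series) for 16 h at 37C. CCF4 fluorescence (ex 405, em 460/530 nm) after 2 h at room temperature.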

A short description of test [10]: Viability qHTS for inhibitors of the SERCaMP assay screened against the NCATS CANVASS Library (AID 1347400). Also: nearly all actives have a fitted effect of over 70% in size. Also: potency is read from the fitted curve at half-maximal effect. The method in brief: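 SH-SY5Y-GLuc SERCaMP MJH297-derived cells (1000 cells/well) were pre-incubated 4 h at 37C, then exposed to compounds for 48 h. Viability was read as CellTiter-Glo luminescence; bortezomib served as positive control.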
A short description of test [11]: HPAF-II Cancer Cell Toxicity qHTS against the NCATS CANVASS Library (AID 1347346). Also: nearly all actives have a fitted effect of over 55% in size. Also: potency is read from the fitted curve at half-maximal effect. The method in brief: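 HPAF-II cells were seeded at 1000 cells/well, allowed to settle for 4 h at 37 degrees C, then exposed to compounds in an 11-point series for 72 h. Viability was read by CellTiter-Glo luminescence.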
The nature of test [12]: SW1088 Cancer Cell Toxicity qHTS against the NCATS CANVASS Library (AID 1347350). Also: nearly all actives have a fitted effect of over 75% in size. Also: potency is read from the fitted curve at half-maximal effect. The essentials: as §1
The nature of test [13]: U-118MG Cancer Cell Toxicity qHTS against the NCATS CANVASS Library (AID 1347351). Also: potency is read from the fitted curve at half-maximal effect. The essentials: as §1
Test [14] can be described thus: KB-8-5-11 Cancer Cell Toxicity qHTS against the NCATS CANVASS Library (AID 1347364). Also: nearly all actives have a fitted effect of over 75% in size. Also: potency is read from the fitted curve at half-maximal effect. The essentials:
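KB-8-5-11 cells (500/well) in DMEM + 10% FBS were exposed to compounds in an 11-point qHTS series for 72 hr at 37C, 5% CO2. Viability was read by CellTiter-Glo luminescence.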

The nature of test [15]: qHTS for Activators of p53 Stress Response Pathway screened against the NCATS CANVASS Library (AID 1347388). Also: potency is read from the fitted curve at half-maximal effect. The method in brief: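 p53RE-bla HCT-116 cells (4000/well) were pre-incubated for 5 h, then treated with compound (11 points) for 16 h at 37C. After 2 h with CCF4, the 460/530 nm ratio gave reporter activation; CellTiter-Glo measured viability.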
A short description of test [16]: qHTS assay for small molecule disruptors of mitochondrial membrane potential screened against the NCATS CANVASS Library (AID 1347389). Also: nearly all actives have a fitted effect of over 60% in size. Also: potency is read from the fitted curve at half-maximal effect. The method in brief: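 HepG2 cells (2,000/well) were plated overnight at 37C, exposed to compound for 1 hr at 37C/5% CO2, then loaded with Mito-MPS dye for 30 min. Depolarization was read as a drop in red (590 nm) to green (535 nm) fluorescence ratio.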

Test [17] is described as follows: Vero-766 cells viability qHTS against the NCATS CANVASS Library: Counterscreen for Zika virus inhibition assay (AID 1347394). Also: nearly all actives have a fitted effect of over 60% in size. Also: potency is read from the fitted curve at half-maximal effect. The method in brief: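 CellTiter Glo luminescence measured cytotoxicity after 72 h at 37C in uninfected Vero 766 cells, plated at 1000 cells/well. Compounds were applied in an 11-point series. Wells without cells defined 100% inhibition.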

The target of test [18] is Nuclear receptor subfamily 1 group I member 3 (Homo sapiens) (UniProt Q14994). Nature of the test: qHTS for Constitutive Androstane Receptor (CAR) Antagonist screened against the NCATS CANVASS Library (AID 1347372).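 Also: cells stimulated with 50 nM CITCO agonist so inhibition reflects antagonism; series mostly up to about 46 µM.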 The essentials:
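HepG2 cells stably carrying hCAR and CYP2B6-2.2kb luciferase reporter, 2500 cells/well, compound with 50 nM CITCO agonist for 24hr at 37C. ONE-Glo luminescence measured CAR activity; CellTiter-Fluor read viability.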

Nuclear receptor subfamily 1 group I member 3 (Homo sapiens), sequence (Q14994 whole entry, looked up): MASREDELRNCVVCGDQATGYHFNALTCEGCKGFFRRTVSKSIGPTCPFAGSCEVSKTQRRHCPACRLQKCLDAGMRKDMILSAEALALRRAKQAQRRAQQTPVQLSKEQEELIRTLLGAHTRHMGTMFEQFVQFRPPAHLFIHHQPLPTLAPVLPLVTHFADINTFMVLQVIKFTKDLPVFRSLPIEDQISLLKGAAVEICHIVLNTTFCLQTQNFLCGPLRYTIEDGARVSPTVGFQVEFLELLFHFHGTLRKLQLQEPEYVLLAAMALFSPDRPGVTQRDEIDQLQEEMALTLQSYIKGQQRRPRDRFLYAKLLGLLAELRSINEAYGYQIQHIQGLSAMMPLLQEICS

For `CCC(=O)N[C@@H](C[C@H](C)C(Cl)(Cl)Cl)C(=O)N1C(=O)C=C(OC)[C@@H]1C[C@H](C)C(Cl)Cl`, the Potency entry in test [1], in [2], in test [3], in [4], in test [5] and in test [6] was “inactive” throughout. The Potency entry in [7], in test [8], in [9] and in test [10] was “inactive” throughout.
On to `CC[C@@H]1CN2CCC3(Nc4cccc(OC)c4C3=O)[C@@H]2C[C@@H]1/C(=C\OC)C(=O)OC` (stereo partly specified), for which the Potency entry in test [1], in [11], in test [12], in [13], in test [2] and in test [3] was “inactive” throughout. Besides, the Potency result in test [14], in [4], in test [5], in [6], in test [7] and in test [15] was “inactive” in each case. The Potency entry in [16], in [8], in [9], in test [17] and in test [10] was “inactive” in each case.
For the compound `CO[C@H]([C@@H](C)[C@H]1O[C@]1(C)C[C@H](C)/C=C/C=C(\C)[C@H]1O[C@@H](CC(=O)O)CC[C@@H]1C)[C@@H](C)O`, the Potency in test [11] was 0.0266 µM (active); in [3], 0.0053 µM (active); in [14], 0.0264 µM (active); in test [4] it was 0.0052 µM (active); in test [7], 0.0385 µM (active); in test [15], 0.0148 µM (active). Also, the Potency is 0.0066 µM (active) in test [9] and 0.048 µM (active) in test [10]. The Potency result in [12], in [5], in [18], in test [16] and in test [8] was “inactive” throughout.
Consider `O[C@H]1C=C[C@@]23CCN(Cc4cc5c(cc42)OCO5)[C@@H]3C1`, for which the Potency entry in test [1], in [11], in test [12], in [13], in [2] and in [3] was “inactive” each time. Besides, the Potency entry in test [14], in test [4], in [5], in [18], in test [6] and in [7] was “inactive” in each case. In addition, the Potency result in [15], in [16], in test [8], in test [9], in [17] and in test [10] was “inactive” throughout.
In the case of `CC[C@]12C=CCN3CC[C@]4(C(=C(C(=O)OC)C1)Nc1ccccc14)[C@@H]32`, the Potency result in test [1], in test [11], in test [12], in test [13], in test [2] and in test [3] was “inactive” in each case. Further, the Potency result in test [14], in [4], in [18], in test [6], in test [15] and in test [16] was “inactive” in each case. For the same compound, the Potency result in test [8], in test [9] and in [17] was “inactive” in each case.
Take `C=C(C)[C@H]1C(=O)c2c3c(cc4c5c(n1c24)[C@@]1(C)[C@@H](CC[C@H]2[C@](C)(/C=C/C=C(\C)C(=O)O)[C@@H](O)CC[C@@]21C)C5)C1=CC(C)(C)OC(C)(C)[C@H]1[C@@H]3O`: the Potency is 5.95 µM (active) in test [11]; 5.95 µM (active) in test [12]; 18.8 µM (active) in test [13]; 21.1 µM (active) in [2]; 3.72 µM (active) in test [3]; 16.6 µM (active) in test [5]. The Potency in test [6] is 6.66 µM (active); in [16], 16.6 µM (active); in test [17], 7.41 µM (active). The Potency result in [7] and in test [9] was “inactive” throughout.
As for `C=CC(C)(C)[C@@]12C[C@H]3C(=O)N/C(=C\c4cnc[nH]4)C(=O)N3[C@@H]1Nc1ccccc12`, the Potency result in test [1], in test [11], in test [12], in test [13], in test [2] and in test [3] was “inactive” in each case. The Potency entry in [14], in [4], in test [5], in test [18], in test [6] and in test [7] was “inactive” in each case. In addition, the Potency entry in [15], in [16], in [8], in [17] and in test [10] was “inactive” throughout.
Consider `CCCCC1CC[C@H]2CCCC(CCC)N12` (stereo partly specified), for which the Potency entry in [1], in [11], in test [12], in test [13], in [2] and in [14] was “inactive” throughout. Besides, the Potency result in test [4], in test [5], in test [18], in test [6], in [7] and in [15] was “inactive” each time. The Potency result in test [16], in [8], in [9], in [17] and in test [10] was “inactive” each time.
Take `C[N+](C)(C)CCc1c[nH]c2ccccc12`: the Potency entry in test [1], in [11], in [12], in test [13], in test [2] and in test [3] was “inactive” in each case. Further, the Potency entry in test [14], in test [4], in test [5], in [18], in [6] and in [7] was “inactive” in each case. Also, the Potency result in test [15], in test [16], in [8], in test [9], in [17] and in test [10] was “inactive” throughout.

(Values after PubChem BioAssay (NCATS).)
